# LDHA inh = inhibitors of human lactate dehydrogenase A; activity change, % (values are at about 110 or 230 µM); P00338; 0.15% of 480,000 active; purified LDHA, NADH/diaphorase-resazurin fluorescence; hits give low values; in the data active = activity change below about -30%; inconclusive = mostly about -25% to -30%;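 also: plate controls were DMSO wells for no effect and wells without enzyme for full effect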
#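 Enzyme activity of human lactate dehydrogenase 5 (2 nM; 0.06 mM NADH, 0.2 mM pyruvate, 5 min, RT) is measured via a resazurin/diaphorase fluorescence readout of residual NADH.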
# RORgamma inh = blocks mouse ROR gamma transcriptional activity | Drosophila S2 Gal4-RORgamma UAS-luciferase reporter, 20 h | 5.4% of 310,000 active | Potency, µM (doses to about 53.6 µM), for the others: at the highest dose activity change, negative = inhibition, usual class: inhibitors | P51450 | AID 2551; also: potency is read from the fitted curve at half-maximal effect; nearly all actives have a fitted effect of over 60% in size
# Target sequence (P51450 whole entry, looked up, the tested form may be a part): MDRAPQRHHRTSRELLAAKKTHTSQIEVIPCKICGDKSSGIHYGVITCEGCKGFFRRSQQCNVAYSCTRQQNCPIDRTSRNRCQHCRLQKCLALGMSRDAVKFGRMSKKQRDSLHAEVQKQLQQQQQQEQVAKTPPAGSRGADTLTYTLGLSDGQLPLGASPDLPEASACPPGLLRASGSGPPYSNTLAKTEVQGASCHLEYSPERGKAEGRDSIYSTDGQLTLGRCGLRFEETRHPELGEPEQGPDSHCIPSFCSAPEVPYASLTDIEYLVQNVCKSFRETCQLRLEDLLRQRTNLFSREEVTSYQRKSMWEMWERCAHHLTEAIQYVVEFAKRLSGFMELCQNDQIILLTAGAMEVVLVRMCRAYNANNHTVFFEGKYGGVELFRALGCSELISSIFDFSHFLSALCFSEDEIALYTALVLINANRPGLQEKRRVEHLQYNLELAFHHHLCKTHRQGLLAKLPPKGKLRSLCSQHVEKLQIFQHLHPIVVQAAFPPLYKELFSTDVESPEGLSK
#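 Stably transfected Drosophila Schneider cells are the test system, with ROR gamma fused to Gal4 and luciferase under UAS control; luminescence is read after 20 hr of 700 uM copper sulfate induction at ambient temperature.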
# Gal4-VP16 FLuc = Gal4-VP16 reporter inhibition counter-screen. Drosophila S2 Gal4-VP16 UAS-luciferase, luminescence, 20 h. Potency, µM (series often up to 53.6 µM), for inactives: at the top dose activity, negative = inhibition, usual class: inhibitors. 3.5% of 310,000 active. AID 2546;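 also: Gal4-VP16 expression switched on by copper sulfate through the metallothionein promoter; potency is read from the fitted curve at half-maximal effect; nearly all actives have a fitted effect of over 50% in size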
# DT40 TDP1 no CPT = qHTS for Inhibitors of human tyrosyl-DNA phosphodiesterase 1 (TDP1): qHTS in cells in absence of CPT. Potency, µM (series often up to 46.2 µM), for inactives: at the highest dose activity change, negative = growth inhibition, hits mostly inhibitors. AID 686978, 2013. 15% of 420,000 active. DT40 Tdp1-/- hTDP1 cells, no CPT, ATP luminescence, 48 h; also: potency is read from the fitted curve at half-maximal effect; nearly all actives have a fitted effect of over 55% in size
#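 Cells were dispensed at 400 per well, compounds added by pin tool, plates incubated ≥48 hr at 37 °C, then CellTiter-Glo added for 30 min at room temperature before luminescence reading. Line: DT40 Tdp1-/- complemented with hTDP1; camptothecin omitted.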
# IL-1B inflam inh = inhibitors of inflammasome signaling (IL-1 beta secretion); THP-1 LPS/ATP IL-1B secretion, AlphaLISA, 16 h; hits give low values; activity change, % at 57.5 µM; 4.7% of 360,000 active; AID 743279; in the data active = activity change below about -50%; inconclusive = mostly about -30% to -49%
#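 THP-1 cells pretreated 1 hr with compounds (up to 57.5 uM final), then stimulated with LPS (250 ng/mL final) plus ATP (1.25 mM final); secreted IL-1B measured by AlphaLISA after 16 hr, decreased signal indicating inhibition.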
# TDP1 cell CPT = DT40-hTDP1 cell growth loss with CPT; chicken DT40 Tdp1-/-;hTDP1 cells + 20 nM CPT, ATP luminescence, 48 h; Potency, µM (top dose mostly 46.2 µM), for the others: top-dose activity change, negative = growth inhibition, actives largely listed as inhibitors; 12% of 420,000 active; also: potency is read from the fitted curve at half-maximal effect; nearly all actives have a fitted effect of over 55% in size
#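 Chicken DT40 Tdp1-/- cells stably complemented with human TDP1 were seeded at 400 cells/well in medium containing 20 nM camptothecin, exposed to pin-transferred compounds, and grown at 37 °C for at least 48 hr. Viability was read as ATP luminescence.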
# Active calls of the source: *; ? = inconclusive; . = no result shown. The list is not random: actives were taken first. Their share in the collection is about 18%. Unless noted, calls follow the shape of the dose curve; as a rule, active = well fitted curve in the direction sought with a large enough effect; inconclusive = small, poorly fitted or top-dose-only effect, or another doubt; inactive = no such curve, though single readings can be large; an effect the other way counts as inactive or inconclusive. Unless noted, % is scaled to controls: 0 for no effect and ±100 for the full control effect.
SMILES,LDHA inh,RORgamma inh,Gal4-VP16 FLuc,DT40 TDP1 no CPT,IL-1B inflam inh,TDP1 cell CPT
CN(C)c1ccc(/C=N/NC(=O)C(c2ccccc2)c2ccccc2)cc1,11,.,.,.,.,.
Nc1ccc(Oc2ccc([N+](=O)[O-])cc2[N+](=O)[O-])cc1,14,8.9µM*,3%,?,4,18µM*
N#Cc1ccccc1/C=N/Nc1nc(-c2ccccc2)c2cc(Br)ccc2n1,-3,11µM*,-25%,?,?,?
COC(=O)CSc1nc2cc(C)ccc2cc1C#N,-1,-14%,-5%,16µM*,0,18µM*
COc1cc(C)ccc1OCCCOc1ccccc1Br,-5,13µM*,-23%,-22%,?,-10%
COc1ccc(C2=NN(C(=O)Cn3cnc4sccc4c3=O)C(c3ccco3)C2)cc1 (stereo unspecified),7,.,.,.,.,.
Clc1cccc(N2CCN(c3ncnc4c3nc3n4CCCCC3)CC2)c1,5,.,.,10µM*,.,15µM*
Cc1ccc(CNC(=O)c2nc(SCc3ccccc3F)ncc2Cl)cc1,-3,.,.,?,.,?
COc1ccc(CCNC(=O)c2cc(=O)c3cc(C)cc(C)c3o2)cc1OC,2,.,.,23µM*,.,21µM*
O=C(COC(=O)CNS(=O)(=O)c1ccccc1)Nc1ncc(Cl)cc1Cl,-8,.,.,6.5µM*,-16,6%
COc1ccc(-n2c(=S)[nH]c3ccccc3c2=S)cc1,-1,0.5µM*,0.71µM*,-6%,14,-23%
COc1cc(/C=C2/NC(=O)NC2=O)cc(Cl)c1OCc1cccc(C(=O)O)c1,9,.,.,.,.,.
CC(C)C1CC(C)(C)c2ccc(O)cc21 (stereo unspecified),9,.,.,.,.,.
Cn1c(/C(C#N)=C(\O)c2cccc(F)c2)nc2ccccc21,-2,7.1µM*,7.1µM*,?,2,-1%
COc1cccc(-c2ccc3c(N)c(C(=O)c4ccc(Br)cc4)sc3n2)c1,-15,.,.,15µM*,.,15µM*
Cc1cc2cc(CN(Cc3ccco3)C(=S)NCC3CCCO3)c(=O)[nH]c2cc1C (stereo unspecified),-3,?,?,21µM*,-63*,?
COc1cccc(/C=N/n2nnnc2N)c1OCc1ccccc1Cl,2,13%,6%,-16%,10,-3%
O=C(Cc1c[nH]c2ccccc12)Nc1nc2ccc(F)cc2s1,-19,.,.,.,.,.
COc1ccccc1CNC(=O)CCC(=O)N1CC(C)Sc2ccccc21 (stereo unspecified),-3,-1%,-2%,?,-28,18µM*
O=C(Nc1ccccc1C1CC1)C1CC1,3,.,.,.,.,.
COc1ccc(C(=O)NC(C)C2CC3CCC2C3)c(OC)c1 (stereo unspecified),-3,8%,-7%,21µM*,-3,23µM*
CC(C)NC(=O)NC(=O)CN(C)Cc1cccc(C#N)c1,7,.,.,.,.,.
COc1ccc(NC(=O)N[C@@H](CCSC)C(=O)O)cc1,-11,.,.,.,.,.
CC(C)(C)C1CCC(=NNC(=O)Cc2ccccc2)CC1 (stereo unspecified),5,.,.,.,.,.
CC(=O)N1CCc2cc(NC(C)C(=O)Nc3ccccc3OC(F)F)ccc21 (stereo unspecified),6,.,.,.,.,.
SMILES,LDHA inh,RORgamma inh,Gal4-VP16 FLuc,DT40 TDP1 no CPT,IL-1B inflam inh,TDP1 cell CPT
N#C/C(=C(/O)C(Cl)c1ccccc1)c1nc2ccccc2s1 (stereo unspecified),0,?,2%,13µM*,-5,6.5µM*
CCc1ncc(CN2CCCC(C(=O)Nc3cccc(-c4cccc(C)c4)c3)C2)cn1 (stereo unspecified),1,0%,-5%,?,-7,?
Cc1oc(-c2nc(C#N)c(NC3CC3)o2)cc1S(=O)(=O)N(C)C,-2,.,.,.,.,.
COc1ccc(C2C3=C(COC3=O)Oc3cc4c(cc32)OCO4)cc1OC (stereo unspecified),0,.,.,1.5µM*,9,1.8µM*
Cc1ccccc1Cn1c(=O)n(Cc2ccc(Cl)cc2)c(=O)c2cccnc21,-15,.,.,16µM*,.,15µM*
COc1ccc(-c2noc(CN3CCCC(C(=O)Nc4ccc(C)cc4)C3)n2)cc1OC (stereo unspecified),-1,.,.,.,.,.
CC(C)(C)c1ccc(-c2nc(C#N)c(NCCN3CCOCC3)o2)cc1,0,.,.,.,.,.
O=C(COC(=O)c1ccc(OC(F)F)cc1)Nc1cccc(S(=O)(=O)NC2=NCCC2)c1,-3,.,.,3%,15,-15%
COC(=O)[C@@]12C[C@@H](CC(=O)NCC34CC5CC(CC(C5)C3)C4)C(=O)N(Cc3ccc4c(c3)OCO4)C1=CCC(C)(C)C2,0,.,.,?,-4,?
Cc1cccc(NC(=O)Nc2c[nH]c(=O)[nH]c2=O)c1,-6,.,.,.,.,.
Cc1ccc(-c2ccnc3c2c(=O)[nH]c(=O)n3CCc2ccccc2)cc1,9,.,.,.,.,.
C[C@H](CO)N1C[C@H](C)[C@H](CN(C)S(=O)(=O)c2cccc(F)c2)Oc2cc(Br)ccc2S1(=O)=O,-1,.,.,21µM*,-16,26µM*
CC(C)c1ccccc1NC(=O)COC(=O)c1cc([N+](=O)[O-])ccc1N1CCOCC1,0,.,.,18µM*,-19,?
O=C(NCCCN1CCCCCC1)c1ccc2c(c1)sc1nc(-c3ccccc3)cn12,-17,.,.,3.7µM*,.,6.5µM*
O=C(NCCN1C(=O)S/C(=C\c2ccccc2Cl)C1=O)C1=COCCO1,-4,.,.,6.5µM*,-2,7.3µM*
COC(CNC(=O)c1ccc2c3c(onc13)-c1ccccc1C2=O)OC,6,?,?,3.3µM*,-97*,2.9µM*
Cc1cc(-n2c(C)cc(C(=O)CSc3nncn3C)c2C)no1,-4,.,.,?,20,?
CN(CC(=O)Nc1ccccc1OCC(F)(F)F)S(=O)(=O)c1ccc2ccccc2c1,4,.,.,.,.,.
COc1cc(OC)cc(N2C(=O)N(Cc3ccc(C(C)(C)C)cc3)c3ccccc3S2(=O)=O)c1,-3,.,.,21µM*,.,?
COc1cc2oc(=O)c(CC(=O)NCc3ccc4c(c3)OCO4)c(C)c2cc1Cl,6,.,.,.,.,.
Cc1c(NC(=O)NCc2ccccc2)cccc1C(N)=O,6,.,.,.,.,.

# High-throughput results as filed in PubChem BioAssay.
